# Laboratory results from PubChem BioAssay.
# The source made the active and inactive calls.
# Key:
# [1] = E. coli DRC41 culture turbidity changes, primary screen, E. coli filamentation inducer project, strain DRC41, OD650, 48 h (AID 1152);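 note: E. coli MC1000 strain DRC41 lacking acrAB efflux pump and sulA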; conditions: E. coli DRC41 (acrAB sulA), higher = more signal, called active from +8 up or from −8 down
# [2] = small-molecule binders of probe aLefty1, primary screen, biochemical, small-molecule microarray, 635/667 nm fluorescence (AID 1153); conditions: higher = more signal;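 note: score merges spot fluorescence with signal-to-noise ratio from the scanned slide images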
# [3] = PSAC antagonists in infected red cells, primary screen, cell-based, P. falciparum Indochina, OD700, 1 h (AID 1154); conditions: P. falciparum Indochina infected RBC osmotic lysis, higher = more signal, called active from +8 up or from −8 down
# [4] = PSAC antagonists in infected red cells, primary screen, cell-based, P. falciparum Indochina, OD700, 2 h (AID 1155);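 note: lysis reports solute entry through the parasite surface anion channel PSAC; channel blockers reduce lysis of infected cells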; conditions: P. falciparum Indochina infected erythrocytes, osmotic lysis OD700; higher = more signal, called active from +8 up or from −8 down
# [5] = osmotic lysis modulators in infected erythrocytes, primary screen, PSAC antagonist project, cell-based, P. falciparum Indochina, OD700, 3 h (AID 1156); conditions: higher = more signal, called active from +8 up or from −8 down
# [6] = PSAC antagonists in infected red cells, primary screen, cell-based, P. falciparum Indochina, OD700, 18 h (AID 1157); conditions: P. falciparum Indochina infected erythrocytes, osmotic lysis OD700, 18 h; higher = more signal, called active from +8 up or from −8 down
# [7] = modulators of S6 phosphorylation in cells, primary screen, cell-based, A549, cytoblot, luminescence, serum-stimulated (AID 1158); conditions: A549 phospho-S6 cytoblot, 5 h, higher = more signal;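 note: serum-stimulated A549 lung adenocarcinoma cells; signal is phosphorylated S6 detected by cytoblot immunostaining with HRP secondary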
# [8] = target: NADPH oxidase 2 (Homo sapiens) (UniProt P04839); assay: NOX2-dependent H2O2 signal modulators, primary screen, NOX inhibitor project, cell-based, HEK293-NOX2, PMA-stimulated, Amplex Red fluorescence (AID 1159); conditions: 45 min, higher = more signal, called active from +8 up or from −8 down; note: test concentration not given here
# [9] = target: NADPH oxidase 4 (Homo sapiens) (UniProt Q9NPH5); assay: NOX4-dependent H2O2 signal modulators, primary screen, NOX inhibitor project, cell-based, HEK293-NOX4, tetracycline-induced, Amplex Red fluorescence (AID 1160); conditions: 45 min, higher = more signal, called active from +8 up or from −8 down
# [10] = target: NADPH oxidase 5 (Homo sapiens) (UniProt Q96PH1); assay: NOX5-dependent H2O2 signal modulators, primary screen, NOX inhibitor project, cell-based, HEK293-NOX5, Amplex Red fluorescence (AID 1161); conditions: HEK293-NOX5, ionomycin, 45 min, higher = more signal
# Chain of NADPH oxidase 5 (Homo sapiens) (Q96PH1 whole entry, looked up): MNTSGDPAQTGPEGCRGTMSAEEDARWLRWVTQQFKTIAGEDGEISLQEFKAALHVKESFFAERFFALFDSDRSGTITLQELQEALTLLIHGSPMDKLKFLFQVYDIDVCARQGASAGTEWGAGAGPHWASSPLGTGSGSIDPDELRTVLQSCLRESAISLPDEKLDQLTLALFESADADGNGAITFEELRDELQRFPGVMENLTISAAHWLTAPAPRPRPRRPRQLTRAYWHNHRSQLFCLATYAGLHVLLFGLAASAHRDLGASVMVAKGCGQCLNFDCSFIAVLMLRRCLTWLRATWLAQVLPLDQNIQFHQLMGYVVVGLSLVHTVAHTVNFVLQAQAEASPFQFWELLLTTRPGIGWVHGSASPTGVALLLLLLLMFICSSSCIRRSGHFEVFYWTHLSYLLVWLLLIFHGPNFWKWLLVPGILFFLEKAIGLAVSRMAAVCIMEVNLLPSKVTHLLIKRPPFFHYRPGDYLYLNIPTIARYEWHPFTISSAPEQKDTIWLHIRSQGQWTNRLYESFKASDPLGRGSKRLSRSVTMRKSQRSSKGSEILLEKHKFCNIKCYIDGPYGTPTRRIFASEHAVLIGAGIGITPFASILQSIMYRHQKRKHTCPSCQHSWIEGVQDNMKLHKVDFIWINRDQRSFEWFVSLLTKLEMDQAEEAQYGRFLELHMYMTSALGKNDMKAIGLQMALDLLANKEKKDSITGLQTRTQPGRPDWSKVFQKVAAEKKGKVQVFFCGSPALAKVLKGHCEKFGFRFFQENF
# Chain of NADPH oxidase 4 (Homo sapiens) (Q9NPH5 whole entry, looked up): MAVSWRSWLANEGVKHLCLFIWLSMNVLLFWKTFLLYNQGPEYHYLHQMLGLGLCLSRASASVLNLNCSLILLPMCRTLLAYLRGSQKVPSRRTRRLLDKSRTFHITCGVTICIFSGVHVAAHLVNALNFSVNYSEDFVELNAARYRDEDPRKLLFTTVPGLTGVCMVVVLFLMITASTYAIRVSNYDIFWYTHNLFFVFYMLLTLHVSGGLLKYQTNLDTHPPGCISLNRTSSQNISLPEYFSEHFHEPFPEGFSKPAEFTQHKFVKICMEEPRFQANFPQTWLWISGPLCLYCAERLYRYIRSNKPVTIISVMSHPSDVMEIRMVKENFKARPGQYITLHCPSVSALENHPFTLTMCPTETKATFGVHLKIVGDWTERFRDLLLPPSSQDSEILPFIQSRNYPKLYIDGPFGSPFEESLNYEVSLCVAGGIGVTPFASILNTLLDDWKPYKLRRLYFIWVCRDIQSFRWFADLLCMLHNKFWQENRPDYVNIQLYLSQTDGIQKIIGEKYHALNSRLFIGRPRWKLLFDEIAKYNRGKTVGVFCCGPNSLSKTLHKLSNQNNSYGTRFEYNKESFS
# Chain of NADPH oxidase 2 (Homo sapiens) (P04839 whole entry, looked up): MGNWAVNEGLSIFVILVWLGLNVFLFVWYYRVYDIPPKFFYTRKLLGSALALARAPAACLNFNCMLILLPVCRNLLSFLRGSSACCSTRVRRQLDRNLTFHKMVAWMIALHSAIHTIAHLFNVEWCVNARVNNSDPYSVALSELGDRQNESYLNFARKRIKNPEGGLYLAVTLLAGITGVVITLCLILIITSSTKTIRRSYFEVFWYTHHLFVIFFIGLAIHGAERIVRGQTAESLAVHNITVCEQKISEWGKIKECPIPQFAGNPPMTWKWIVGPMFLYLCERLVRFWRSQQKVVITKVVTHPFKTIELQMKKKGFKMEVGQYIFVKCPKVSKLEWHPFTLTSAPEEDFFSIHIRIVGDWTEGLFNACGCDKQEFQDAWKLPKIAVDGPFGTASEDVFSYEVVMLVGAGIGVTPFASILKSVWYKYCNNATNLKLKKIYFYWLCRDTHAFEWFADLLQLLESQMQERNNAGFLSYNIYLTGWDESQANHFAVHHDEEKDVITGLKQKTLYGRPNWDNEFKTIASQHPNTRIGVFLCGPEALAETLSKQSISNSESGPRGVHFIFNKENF
Compound,z-score [1],composite z-score [2],z-score [3],z-score [4],z-score [5],z-score [6],z-score [7],z-score [8],z-score [9],z-score [10]
C=CCOC(=O)[C@@H]1[C@H]2C(=O)O[C@H](c3ccccc3)[C@H](c3ccccc3)N2[C@H](c2ccc(OCCOC(=O)[C@@H]3C[C@@H]4C(=O)N5CCC[C@H]5C(=O)N4[C@@H]3c3cccc(OCCO)c3)cc2)[C@@]12C(=O)Nc1ccc(I)cc12,0.745 (inactive),-0.462,3.47 (inactive),1.87 (inactive),3.63 (inactive),0.938 (inactive),0.198,1.82 (inactive),1.64 (inactive),1.73
COCCOC(=O)N1C(=O)[C@@]2(c3cc(C#CCCO)ccc31)[C@H](C(=O)NC[C@H](O)c1ccccc1)[C@H]1C(=O)O[C@H](c3ccccc3)[C@H](c3ccccc3)N1[C@@H]2c1ccccc1OCCO,-0.0118 (inactive),0.213,2.52 (inactive),0.963 (inactive),-0.654 (inactive),0.705 (inactive),-0.18,1.54 (inactive),0.992 (inactive),1.17
OCCCC1=CC(c2cccs2)N(Cc2cccc(OC(F)(F)F)c2)CC1 (stereo not given),-1.07 (inactive),-0.0109,7.72 (inactive),1.33 (inactive),-0.499 (inactive),1.07 (inactive),-0.105,-0.257 (inactive),-1.27 (inactive),-1.11
COc1ccc(C(=O)Nc2ccc3c(c2)[C@]2(O[C@@H](CCO)[C@H]([Si](C)(C)c4ccc(OC)cc4)[C@H]2C)C(=O)N3Cc2ccccc2)cc1,0.257 (inactive),-0.147,4.99 (inactive),1.42 (inactive),2.07 (inactive),-0.237 (inactive),0.776,-5.81 (inactive),-1.21 (inactive),0.304
COC(=O)[C@@]1(Cc2ccccc2N=[N+]=[N-])N=C(c2ccc(OCCCO)cc2)O[C@H]1c1ccccc1,-0.734 (inactive),0.406,22.9 (active),8.4 (active),0.0321 (inactive),2.28 (inactive),0.0781,-2.34 (inactive),0.355 (inactive),-1.76
C=CCC(OC(C)=O)[C@@H]1[C@@H](N(Cc2ccc(-c3ccccc3)cc2)C(=O)Cc2ccc(OC)cc2)c2cc(OCCCO)ccc2N1C(=O)c1ccc(-c2ccccc2)cc1 (stereo not given in full),0.769 (inactive),0.587,1.09 (inactive),0.969 (inactive),0.0304 (inactive),0.406 (inactive),1,0.713 (inactive),0.878 (inactive),2.49
COc1ccc([Si](C)(C)[C@@H]2[C@@H](CCO)O[C@]3(C(=O)N(Cc4ccccc4)c4ccc(N5C(=O)COc6ccccc65)cc43)[C@H]2C)cc1,2.1 (inactive),-0.435,3.28 (inactive),2.11 (inactive),0.364 (inactive),1.78 (inactive),0.631,0.883 (inactive),1.33 (inactive),1.42
C[N+](C)(C)CCCCCCNC(=O)[C@H]1C[C@H]2C(=O)N3CCC[C@H]3C(=O)N2[C@H]1c1cccc(OCCO)c1,-0.507 (inactive),0.0683,5.47 (inactive),0.64 (inactive),-2.56 (inactive),0.498 (inactive),-0.632,1.18 (inactive),1.27 (inactive),0.865
C=CCC(OC(C)=O)[C@@H]1[C@@H](N(Cc2cc3ccccc3o2)C(=O)Cc2ccc(OC)cc2)c2cc(OCCCO)ccc2N1C(=O)c1ccc(-c2ccccc2)cc1 (stereo not given in full),1.26 (inactive),0.143,2.1 (inactive),0.0881 (inactive),0.821 (inactive),0.432 (inactive),0.78,0.125 (inactive),-0.964 (inactive),1.56
O=C(C=C(CC(O)c1cccc(Cl)c1)OCCF)OCCF (stereo not given),0.597 (inactive),-0.0694,1.35 (inactive),-0.385 (inactive),-0.0116 (inactive),-1.67 (inactive),0.785,0.176 (inactive),-0.15 (inactive),0.305
Cc1cc(C)c(C(O)C2C=CC3C(=O)N(c4ccccc4)C(=O)C3N2Nc2ccc([N+](=O)[O-])cc2)c(C)c1 (stereo not given),-0.613 (inactive),0.703,6.15 (inactive),1.76 (inactive),0.252 (inactive),1.13 (inactive),-0.62,-0.305 (inactive),-0.661 (inactive),-1.63
CC(C)(C)OC(=O)CC[C@@]1(C(=O)N2CCCCC2)N=C(c2ccc(OCCCO)cc2)O[C@@H]1c1ccccc1CN=[N+]=[N-],0.502 (inactive),0.549,29.6 (active),25 (active),1.03 (inactive),4.6 (inactive),-0.243,-0.601 (inactive),1.13 (inactive),1.22
CCOC(=O)C[C@H]1[C@H](OC(=O)c2ccc(C(=O)c3ccccc3)cc2)[C@@H](NC(=O)C2CCCCC2)c2cc(OCCCO)ccc2N1C(=O)Cc1ccc(OC)cc1,0.522 (inactive),0.271,2.32 (inactive),0.744 (inactive),0.0357 (inactive),-0.206 (inactive),0.0093,-1.38 (inactive),0.626 (inactive),1.74
C=CC[C@]1(C(=O)N2CCOCC2)N=C(c2ccc(OCCCO)cc2)O[C@H]1c1ccccc1CN=[N+]=[N-],0.434 (inactive),0.483,27.9 (active),23.1 (active),3.57 (inactive),1.89 (inactive),-0.0698,1.4 (inactive),0.226 (inactive),-1.32
CCCCCCC#C[Si](O[C@H](c1ccccc1)c1cn(Cc2cccc(Cl)c2)nn1)(C(C)C)C(C)C,1.9 (inactive),-0.142,0.876 (inactive),0.886 (inactive),0.0206 (inactive),0.162 (inactive),0.635,-0.706 (inactive),-0.705 (inactive),-0.576
O=C1c2ccccc2[C@](Cc2ccccc2I)(C(=O)NC2CC2)[C@H](c2ccc(CO)cc2)N1Cc1ccccc1Cl,-1.03 (inactive),0.44,8.39 (active),0.825 (inactive),2.82 (inactive),0.966 (inactive),-0.283,0.717 (inactive),0.466 (inactive),0.739
CN1C(=O)C2C=CC(C(O)c3cccc4ccccc34)N(NC(=O)OC(C)(C)C)C2C1=O (stereo not given),-0.622 (inactive),0.966,1.15 (inactive),0.564 (inactive),0.0094 (inactive),0.877 (inactive),-1.22,-0.492 (inactive),-3.85 (inactive),0.409
O=C1O[C@H](c2ccccc2)[C@H](c2ccccc2)N2[C@H]1[C@@H](C(=O)N1CCN(c3ncccn3)CC1)[C@]1(C(=O)Nc3ccc(C#CCCO)cc31)[C@H]2c1ccccc1OCCO,0.313 (inactive),-0.012,2.7 (inactive),1.55 (inactive),0.561 (inactive),0.657 (inactive),-0.673,1.45 (inactive),0.492 (inactive),0.333
COC(=O)[C@@]1(Cc2ccc(OC)cc2)[C@H]2c3cc(C(=O)N4CCCC4)n(CCF)c3C[C@H]2CN1C(=O)c1ccccc1,-1.28 (inactive),2.49,10.4 (active),1.42 (inactive),2.39 (inactive),1.13 (inactive),0.181,-0.201 (inactive),-2.52 (inactive),-3.65
CC(=O)NCCCC[C@@H]1NC(=O)[C@@H]2C[C@H](C(=O)NCCCC[N+](C)(C)C)[C@H](c3cccc(OCCO)c3)N2C1=O,-0.832 (inactive),0.206,1.63 (inactive),0.372 (inactive),-0.122 (inactive),0.154 (inactive),-0.246,0.151 (inactive),-0.0151 (inactive),1.29
COCCCNC(=O)[C@]1(Cc2ccccc2)N=C(c2ccc(OCCCO)cc2)O[C@@H]1c1ccccc1N=[N+]=[N-],1.1 (inactive),0.334,31.9 (active),27.3 (active),2.49 (inactive),2.24 (inactive),1.44,-5.51 (inactive),-2.84 (inactive),-2.21
CCCNC(=O)[C@@H]1c2ccccc2C(=O)N(CC23CC4CC(CC(C4)C2)C3)[C@H]1c1ccc(CO)cc1,-0.59 (inactive),0.376,2.45 (inactive),0.79 (inactive),1.88 (inactive),0.276 (inactive),0.171,0.717 (inactive),-1.2 (inactive),-2.76
CN(C)CCCNC(=O)[C@@]1(Cc2ccccc2I)c2ccccc2C(=O)N(Cc2ccccc2Cl)[C@H]1c1ccc(CO)cc1,-2.91 (inactive),0.208,10.7 (active),0.867 (inactive),-0.613 (inactive),0.524 (inactive),-1.27,-10.2 (active),-4.71 (inactive),-5.47
O=C(NCc1ccccc1)[C@]1(Cc2ccccc2)N=C(c2ccc(OCCCO)cc2)O[C@@H]1c1ccccc1,-2.04 (inactive),-0.225,30.1 (active),22.5 (active),0.578 (inactive),2.53 (inactive),-0.397,0.158 (inactive),-0.503 (inactive),-0.855
C=C(C(=O)CC[C@H](OC(=O)c1cccnc1)c1ccc(OCCO)cc1)C(C)C,-0.903 (inactive),0.282,23.1 (active),5.33 (inactive),1.01 (inactive),1.24 (inactive),0.136,-0.427 (inactive),0.525 (inactive),-1.85
C=CCOc1ccc([C@@H]2CC=C(C(=O)OCC)[C@H](c3cccc(Br)c3)N2S(=O)(=O)c2ccc(C)cc2)cc1,0.251 (inactive),-0.012,0.652 (inactive),-0.384 (inactive),-0.864 (inactive),-2.24 (inactive),1.11,0.629 (inactive),0.399 (inactive),-0.0171
